Sampled rows, rich in hits. Any-hit rate of the full collection: about 1.5%.
Neddyl block: blocks human cullin neddylation. P61081+Q13564. TR-FRET cullin neddylation, biochemical. inhibition, % at 25 µM. 360,000 tested, 0.58% active. AID 651699; in the data active = inhibition above about 36%
Target sequence (P61081 whole entry, looked up): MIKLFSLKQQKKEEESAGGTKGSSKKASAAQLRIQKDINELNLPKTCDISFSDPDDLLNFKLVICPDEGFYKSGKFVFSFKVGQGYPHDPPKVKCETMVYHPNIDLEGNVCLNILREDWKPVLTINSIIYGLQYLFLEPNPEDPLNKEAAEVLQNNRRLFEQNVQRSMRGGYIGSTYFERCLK
Target sequence (Q13564 whole entry, looked up): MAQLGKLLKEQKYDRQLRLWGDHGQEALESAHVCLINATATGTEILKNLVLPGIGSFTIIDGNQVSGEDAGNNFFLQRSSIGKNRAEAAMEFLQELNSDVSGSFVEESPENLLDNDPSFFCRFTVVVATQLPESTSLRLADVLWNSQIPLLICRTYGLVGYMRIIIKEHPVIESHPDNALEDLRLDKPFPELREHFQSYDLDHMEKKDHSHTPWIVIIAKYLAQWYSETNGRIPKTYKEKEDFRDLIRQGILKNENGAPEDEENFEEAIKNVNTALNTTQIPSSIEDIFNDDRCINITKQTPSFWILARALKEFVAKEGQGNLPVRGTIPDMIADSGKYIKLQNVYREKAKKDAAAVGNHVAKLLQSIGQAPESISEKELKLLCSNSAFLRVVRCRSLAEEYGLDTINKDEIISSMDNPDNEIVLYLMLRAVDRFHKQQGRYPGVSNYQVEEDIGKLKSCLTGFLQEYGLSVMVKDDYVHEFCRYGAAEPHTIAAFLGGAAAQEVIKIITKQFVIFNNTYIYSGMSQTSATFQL
NPR1 activator: GC-A (human) enzyme activation | activation, % at 10 µM | 370,000 tested, 0.14% active | P16066 | AID 1671463 | HEK293 GC-A cells, cGMP TR-FRET, EC30 ANP; 0% at EC30 ANP, 100% saturating ANP; in the data active = activation above about 40%
NadD inh: blocks S. aureus nicotinate mononucleotide adenylyltransferase | purified NadD enzyme, colorimetric absorbance read-out | inhibition, % at 20 µM | 360,000 tested, 0.78% active | AID 602399; in the data active = inhibition above about 26%
NPR2 activator: GC-B (human) receptor activation. activation, % at 10 µM. AID 1920062. P20594. HEK293-GC-B cells, CNP EC30, cGMP TR-FRET; 0% at EC30 CNP, 100% saturating CNP. 370,000 tested, 0.11% active;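 active = activation at 10 µM reaching about 35% in either raw or pattern-adjusted values, limit read from the data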
NadD conf: confirmation of Staphylococcus aureus NadD inhibitors; shares compounds with NadD inh; purified S. aureus NadD, colorimetric enzyme assay; inhibition, % at 20 µM; 2,000 tested, 13% active; in the data active = inhibition mostly above about 42%, no sharp cut-off; inactive = mostly below about 42%
Starred values were filed as active, the others as inactive; . = no result shown.

SMILES	Neddyl block	NPR1 activator	NadD inh	NPR2 activator	NadD conf
CCN(CC)C(=O)CC[C@@H]1CC[C@]2(CCCN(C(=O)c3cccnc3)C2)O1	.	3	.	-4	.
O=c1c2sc3nc(N4CCOCC4)c4c(c3c2ncn1C(c1ccccc1)c1ccccc1)CCCC4	-224	1	32*	8	1
C#CCNC(=O)C[C@@H]1C[C@@](CCC(=O)OCC)(C(=O)OCC)C2=CCCCN2C1=O	.	3	.	-2	.
CCOc1c(OC(C)=O)ccc(/C=C2\N=C(SCC)SC2=O)c1[N+](=O)[O-]	3	5	5	-4	.
COc1ccc(-c2nn(-c3ccccc3)cc2/C=N/NC(=O)c2cccc(S(=O)(=O)Nc3ccccc3Cl)c2)cc1	.	-7	42*	2	16
c1ccc(OCCNc2nc(NCC3CC3)nc3cc(-c4ccccc4)sc23)cc1	-154	3	33*	5	19
Cc1[nH]c2ccccc2c1CC(=O)Nc1ccc(Nc2cccnc2)c(-c2ccc(Cl)c(Cl)c2)c1	.	1	.	-1	.
C[C@@H]1O[C@@H](n2c3ccc(Cl)cc3c3ccc4c5cc(Cl)ccc5[nH]c4c32)[C@H](O)[C@H](O)[C@H]1O	.	1	.	0	.
CCN(CC)C(=S)Sc1c(-c2ccccc2)c2cc(Cl)ccc2[nH]c1=O	15	-3	39*	-18	0
CC(c1ccccc1)n1cc(C(=O)NCCCN2CCCC2)nn1 (configuration not stated)	.	2	.	6	.
COc1ccc(C(C(=O)NC2CCCC2)N(C(=O)c2snc(C(N)=O)c2N)c2cc(C)ccc2OC)cc1OC (configuration not stated)	33	-26	4	-11	.
O=C(/C=C/c1ccc2ccccc2n1)c1cc(Cl)ccc1O	13	-7	33*	-6	36
O=[N+]([O-])c1ccc2[nH]cc(S(=O)(=O)N3CCN(c4cccc(Cl)c4)CC3)c2c1	-12	-34	31*	-7	12
Nc1nc(N)c(C=Nc2ccc(Br)cc2)c(Nc2ccc(Br)cc2)n1	0	-7	36*	-3	-5
COc1cc(OC)cc(C(=O)NCCN2C(=O)C3C4C=CC(C4)C3C2=O)c1 (configuration not stated)	.	1	.	3	.
O=C(/C=C/c1ccco1)Nc1ccc(N2CCCC2)cc1	-3	0	36*	3	5
O=C1[C@H]2[C@@H](c3ccc(F)cc3)N3C(=O)N(c4cccc(Br)c4)C(=O)[C@@]3(Cc3ccc(Cl)cc3)[C@H]2C(=O)N1C1CCCCC1	-1	-9	31*	-7	13
COc1cccc(-n2c(SCC(=O)Nc3sc4c(c3C(N)=O)CCC4)nc3ccccc3c2=O)c1	26	-3	32*	4	-14
COCCn1c(SCC(=O)NC(=O)NC(C)(C)C)nc2ccccc21	-3	0	-1	4	.
Cc1cc2nc(-c3ccc(F)cc3)c(Cc3cccc(Cl)c3)n2c(C)c1Br	-14	-5	69*	-8	29
O=C1Nc2ccccc2N=C(c2ccc3c(c2)OCO3)C1N(C(=O)c1ccc2ccccc2c1)C1CC1 (configuration not stated)	10	-10	35*	-4	22
COc1ccc(/C=C(\C#N)C(=O)Nc2cccc3ncccc23)cc1OC	-3	10	0	-6	.
C[C@]12C=CC(=O)C=C1CC[C@@H]1C2=CC[C@]2(C)[C@@H](C(=O)CN3CCN(c4cc(N5CCCC5)nc(N5CCCC5)n4)CC3)CC[C@@H]12	8	-2	33*	8	0
Nc1cccc2c(=O)c3ccccc3[nH]c12	11	-6	29*	-1	-3
Cc1nc(SCc2nc3ccc([N+](=O)[O-])cc3[nH]2)c2oc3ccccc3c2n1	-44	18	33*	12	3
SMILES	Neddyl block	NPR1 activator	NadD inh	NPR2 activator	NadD conf
O=C(C(=O)N1CCC(CNS(=O)(=O)c2ccc(F)c(F)c2)CC1)c1cc2ccccc2o1	.	-2	.	9	.
Cc1cc2nc(-c3cccc(Cl)c3)c(Cc3ccsc3)n2c(C)c1Br	-13	-11	17	-4	.
COc1cc(Br)c(/C=C/c2ccc3cccc(O)c3n2)cc1OC	3	4	26	2	.
Cc1ccc(-c2cc(C(F)F)n3ncc(C(=O)Nc4ccc(S(=O)(=O)Nc5ccccc5C)cc4)c3n2)cc1	38	-4	36*	0	1
Cc1ccc(CNC(=O)c2ccc(N3CCC4(CC3)CC(c3cccc(Br)c3)=NO4)c(NC(=O)c3ccc(Br)cc3)c2)cc1	-107	1	28	5	.
C(=C\c1ccco1)/c1ccc2ccccc2n1	6	3	44*	-5	11
CCOC(=O)C1=C(C)N=c2s/c(=C/c3cccc([N+](=O)[O-])c3O)c(=O)n2C1c1ccc(OC)cc1OC (configuration not stated)	-29	-6	36*	-8	9
O=C(COc1ccc2c3c(c(=O)oc2c1)CCCC3)NC(Cc1ccc(Cl)cc1)C(=O)O (configuration not stated)	29	5	5	-7	.
COc1ccccc1Nc1ncc(-c2cccs2)s1	-22	1	40*	-4	18
CC(COc1cc(F)cc(F)c1)CN1CCC(C(O)(c2ccccc2)c2ccccc2)CC1 (configuration not stated)	.	2	.	2	.
Cc1ccc(-n2c(SCc3cccc(F)c3)nc3ccccc3c2=O)cc1	.	-2	.	3	.
Cn1c(=O)c2c(nc(NCC3CCCO3)n2Cc2ccccc2)n(C)c1=O (configuration not stated)	-4	28	-9	29	.
O=C(/C=C/c1ccc2ccccc2c1)c1ccoc1	12	-6	30*	0	-4
O=C(Cc1cccc2ccccc12)Nc1ccc(-c2cc3ccccc3oc2=O)cc1	-155	12	32*	2	14
O=C(C1CCN(c2ncnc3c2sc2cccc(F)c23)CC1)N1CCN(Cc2ccccc2)CC1	.	0	.	-8	.
Cn1c2ccccc2c(=O)c2ccc(NCCc3cccs3)cc21	-54	15	36*	16	3
CN1CCc2c(sc(/N=C/c3c[nH]c4ccccc34)c2C(N)=O)C1	8	3	51*	-4	-13
O=S1(=O)N[C@@H](Cc2ccccc2)COc2cccc(N3CCCC3)c21	.	1	.	2	.
O=C(Nc1nc(-c2ccccn2)cs1)c1ncc(Cl)c(Cl)c1Cl	-2	4	36*	-2	5
COC(=O)[C@]1(Cc2ccccc2)NC=C(C(=O)c2ccccc2)[C@@H]1c1cccs1	.	-3	.	-10	.
